Assay outcomes deposited in PubChem BioAssay by National Center for Advancing Translational Sciences (NCATS).
A selection: hits, their analogues and other compounds. The true share with any hit is near 2.3%.
Rango dissoc inh: prevents RanGTP from dissociating the Rango-importin beta complex. Biochemical FRET Rango-importin beta, RanGTP-induced dissociation. hit rate 0.071% among 340,000. O95149+P62826. Potency, µM (top dose mostly 46.1 µM), inactives show top-dose activity change, negative = inhibition; calls by dose curve; also: % of control where 0% means no effect; nearly all actives have a fitted effect of over 45% in size
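Compounds sat 5 min at room temperature with 0.1 uM Rango biosensor plus 0.25 uM importin beta, then FRET pre-read. RanGTP-RCC1 (0.6 uM Ran, 2mM GTP, 0.2 uM RCC1) added for 45 min, and the CFP/YFP post-read measured blocked complex dissociation.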
A549 tox: kills or reduces viability of A549 cells in Nrf2 counter-screen. A549 ARE-Fluc cells, CellTiter-Fluor viability, 18-24 h. hit rate 0.16% among 390,000. Potency, µM (top dose mostly 46 µM), for the others: at the highest dose activity change, negative = cytotoxicity, actives largely listed as inhibitors. AID 504648; also: % is scaled to controls: 0 for no effect and ±100 for the full control effect
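Cytotoxicity counterscreen: CellTiter-Fluor fluorescence was measured in A549 ARE_Fluc cells after 18-24 h of compound exposure in a concentration series. The subsequent BugLite luminescent read reports ARE-luciferase activity.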
Rango complex inh: Rango-importin beta binding inhibition. hit rate 0.031% among 340,000. Potency, µM (series often up to 92.2 µM), inactives show top-dose inhibition of complex formation. Rango CFP/YFP FRET sensor + importin beta, 45 min; calls by dose curve;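 also: 0% = DMSO wells and 100% = buffer wells lacking importin beta; nearly all actives have a fitted effect of over 15% in size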
Target sequence (Q14974 whole entry, looked up): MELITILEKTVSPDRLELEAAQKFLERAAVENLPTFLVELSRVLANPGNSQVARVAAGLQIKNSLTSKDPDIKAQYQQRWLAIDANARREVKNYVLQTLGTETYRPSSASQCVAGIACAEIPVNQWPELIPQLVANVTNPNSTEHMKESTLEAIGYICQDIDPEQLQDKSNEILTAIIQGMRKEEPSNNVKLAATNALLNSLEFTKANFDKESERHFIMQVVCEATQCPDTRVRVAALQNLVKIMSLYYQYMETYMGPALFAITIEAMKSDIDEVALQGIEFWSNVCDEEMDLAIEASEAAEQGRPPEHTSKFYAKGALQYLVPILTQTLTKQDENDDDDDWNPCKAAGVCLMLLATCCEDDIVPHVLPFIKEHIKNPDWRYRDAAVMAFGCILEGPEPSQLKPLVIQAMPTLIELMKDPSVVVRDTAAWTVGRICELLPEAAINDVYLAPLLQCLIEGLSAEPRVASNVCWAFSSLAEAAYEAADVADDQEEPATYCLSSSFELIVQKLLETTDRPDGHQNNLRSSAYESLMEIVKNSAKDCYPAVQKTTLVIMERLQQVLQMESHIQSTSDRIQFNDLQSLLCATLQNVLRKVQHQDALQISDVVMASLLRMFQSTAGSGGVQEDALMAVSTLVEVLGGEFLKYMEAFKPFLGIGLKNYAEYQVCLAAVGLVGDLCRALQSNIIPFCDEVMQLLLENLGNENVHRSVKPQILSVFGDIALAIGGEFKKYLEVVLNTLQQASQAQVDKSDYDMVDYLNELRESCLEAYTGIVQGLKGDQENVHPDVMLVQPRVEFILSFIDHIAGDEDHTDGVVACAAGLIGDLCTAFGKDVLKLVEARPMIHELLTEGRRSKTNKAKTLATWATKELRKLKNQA
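FRET biosensor Rango (snurportin 1 IBB between N-terminal EYFP and C-terminal Cerulean), 50 nM in PBS/1 mM DTT/0.02% Tween-20/0.1% BSA, preincubated 5 min RT with compound; 0.125 microM importin beta added, 45 min RT, CFP/YFP FRET ratio read.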
Nrf2 ARE act: activators of Nrf2 (ARE) signaling. hit rate 0.31% among 410,000. AID 624171. Potency, µM (titrated, usually from 46.1 µM), inactives show top-dose activation, hits mostly activators. AREc32 ARE-luciferase reporter (MCF7-derived line), luminescence, 24 h; also: % of control where 0% means no effect; nearly all actives have a fitted effect of over 65% in size
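Luciferase luminescence (Steady-Glo, 30 min at room temperature) served as the read-out of ARE activation in AREc32 cells treated with compounds for 24 hr at 37 deg C.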
Nrf2 block: blocks Nrf2 signaling | A549 ARE-Fluc reporter, luciferase luminescence, 18-24 h | hit rate 2.1% among 360,000 | Potency, µM (highest dose often 46 µM), for inactives: at the top dose activity change, negative = inhibition, usual class: inhibitors; also: % is scaled to controls: 0 for no effect and ±100 for the full control effect; nearly all actives have a fitted effect of over 60% in size
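In this cell-based qHTS, ARE-driven firefly luciferase in A549 cells reports Nrf2 activity; the luminescent signal after BugLite lysis is the measured value, with a prior CellTiter-Fluor read for cell health.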
* marks the source's active call; other numbers are inactive results; ? = inconclusive; nt = not tested or not shown; [ ] = another dose, or the depositor's remark. Unless noted, calls follow the shape of the dose curve; as a rule, active = well fitted curve in the direction sought with a large enough effect; inconclusive = small, poorly fitted or top-dose-only effect, or another doubt; inactive = no such curve, though single readings can be large; an effect the other way counts as inactive or inconclusive. Potency is read from the fitted curve at half-maximal effect.

SMILES | Rango dissoc inh | A549 tox | Rango complex inh | Nrf2 ARE act | Nrf2 block
Cc1ccc(-c2nnc(Nc3cccc(O)c3)c3ccccc23)cc1S(=O)(=O)N1CCOCC1 | nt | ? | nt | 7% | 16µM*
Cc1cccc(S(=O)(=O)Nc2cccc3c2C(=O)c2ccccc2-3)c1 | ? | -29% | ? | 9% | 18µM*
Cc1ccc(C)c(N2CCN(C(=O)c3cc4c(=O)n(Cc5cccnc5)ccc4nc3C)CC2)c1 | nt | -2% | nt | 7% | -24%
O=C1CNC(=S)N1Cc1ccc(F)cc1 | 0% | 1% | 0% | 1% | 8%
O=S(=O)(c1ccc(-c2csc(-c3cccnc3)n2)cc1)N1CCCCC1 | -7% | -15% | -3% | 0% | 21µM*
COC(=O)C1=C(C(=O)OC)[C@]2([C@@H]3CC=CCN[C@@H](Cc4ccccc4)C(=O)N3Cc3ccccc3)C=C[C@H]1O2 | 8% | -3% | 2% | 8% | -15%
Cc1ccc(C)c(NS(=O)(=O)c2ccc3c(c2)Cc2cc(S(=O)(=O)Nc4cc(C)ccc4C)ccc2-3)c1 | 3% | -30% | -4% | 12% | 13µM*
CCCCS(=O)(=O)c1oc(-c2ccc(F)cc2)nc1S(=O)(=O)c1ccccc1 | nt | ? | nt | ? | 21µM*
CC(=O)c1cccc(NC(=O)C2=CC(c3ccc(F)cc3)=NS(=O)(=O)N2C)c1 | nt | -4% | nt | 4% | -9%
Cc1ccc(C)c(N2CCN(S(=O)(=O)c3ccc4[nH]c(=O)ccc4c3)CC2)c1 | -22% | 3% | -6% | 0% | -27%
C=CCC(Nc1ccccc1)C12C=CC(O1)C(C(=O)OC)=C2C(=O)OC (centres undefined) | 3% | -19% | 3% | 11µM* | ?
Cc1noc2ncnc(N3CCCC(C(=O)NCCC(C)C)C3)c12 (centres undefined) | nt | 0% | nt | 0% | 23µM*
Cc1ccc(NC(=O)c2cccc(S(=O)(=O)N3CCN(c4ccccc4)CC3)c2)nc1 | 18% | -11% | -1% | 3% | 15µM*
O=C(CSc1ncc(C(F)(F)F)cc1Cl)N1CCN(S(=O)(=O)c2ccc(Cl)cc2)CC1 | 4% | 3% | 3% | -1% | ?
Cc1ccc(NS(=O)(=O)c2ccc3ccccc3c2)cc1C | nt | 16% | nt | nt | ?
Cc1cc(NC(=O)CSc2nc3c(sc4ccccc43)c(=O)n2CCc2ccccc2)n[nH]1 | 2% | -10% | 2% | -1% | -27%
COc1ccc(CCN2C(=O)CC(NNc3ccc([N+](=O)[O-])cc3)C2=O)cc1OC (centres undefined) | -21% | -18% | ? | 0% | -2%
Cc1ccccc1OCCn1cc(/C(N)=N/O)c2ccccc21 | -2% | -23% | -3% | 3% | 23µM*
O=c1cc(N2CCCCC2)c(-c2ccccc2)nn1Cc1c(Cl)cccc1Cl | 12% | ? | 1% | 0% | 18µM*
O=c1c2ccccc2nc(SCc2nc3ccccc3s2)n1Cc1ccco1 | -8% | 19%[1.84 µM] | 7% | 0% | 4.6µM*
COc1ccc(CNc2ncnc3sccc23)cc1OC | -15% | 1% | ? | 4% | 10µM*
O=C(CSc1n[nH]c(-c2cccnc2)n1)Nc1ccccc1C(F)(F)F | 2% | 1% | -2% | 0% | 8%
O=C(NN1C(=O)C2C(c3ccccc3)C=CC(c3ccccc3)C2C1=O)c1ccccc1 (centres undefined) | -15% | 0% | 1% | 5% | -22%
Cc1nnc(NC(=O)C(=O)c2cc(C)n(-c3ccc(C)c(C)c3)c2C)s1 | nt | -10% | nt | 1% | -17%
O=C(Nc1nc(-c2ccccn2)cs1)c1ccc(Cl)s1 | -2% | ? | -3% | 5% | 2.6µM*
SMILES | Rango dissoc inh | A549 tox | Rango complex inh | Nrf2 ARE act | Nrf2 block
CN(C)c1cc[n+](CC(=O)c2ccc(OC(F)F)cc2)cc1 | 2% | -6% | 5% | 0% | 21µM*
CCOC(=O)/C(=C/C=C1\Sc2cc(C)c(C)cc2N1CC)C(C)=O | ? | ? | ? | 1% | ?
Nc1ccc(NC(=O)c2ccco2)c(Cl)c1 | 11% | 8% | 0% | 0% | 20%
COC(=O)c1ccc(C2Nc3c(C)cccc3-c3cc(C)nn32)cc1 (centres undefined) | nt | -1% | nt | 6% | -17%
Cc1ccc(S(=O)(=O)N(CC(=O)NC2CCCCCC2)c2ccccc2F)cc1 | -7% | 0% | ? | 2% | -11%
C=C1[C@@H](O)[C@@H]2O[C@]3(CC[C@H](/C=C/[C@@H](C)[C@@H]4CC(C)=CC5(O[C@H](C[C@@](C)(O)C(=O)OC)CC[C@H]5O)O4)O3)CC[C@H]2O[C@@H]1[C@@H](O)C[C@H](C)[C@H]1OC2(CCCCO2)CC[C@H]1C (some centres undefined) | 1% | ? | -1% | -2% | 0.092µM*
CCOC(=O)CSc1nc2c(sc3cccc(F)c32)c(=O)n1Cc1ccc(OC)cc1 | nt | 1% | nt | -1% | nt
CCc1ccccc1NC(=O)C(=O)NCC(c1cccnc1)N1CCN(c2ccccc2F)CC1 (centres undefined) | nt | 0% | nt | 0% | 23%
Cn1c2cc(S(C)=O)sc2c2cnn(Cc3cccc(O)c3)c(=O)c21 (centres undefined) | nt | 19% | nt | nt | 0%
O=[N+]([O-])c1ccccc1/C=C/C=N/n1c(-c2ccco2)n[nH]c1=S | -18% | -4% | 4% | 10µM* | 7%
NS(=O)(=O)c1ccc(CCNC(=O)Nc2ccc(Cl)c(Cl)c2)cc1 | -18% | -27% | -1% | 0% | 21µM*
CN(Cc1ccccc1)C(=O)c1cccc(NC(=O)Cc2ccc(NC(=O)C3CCCN(C(=O)CCc4ccccc4)C3)cc2)c1 (centres undefined) | -9% | -2% | 1% | 6% | ?
Cn1c(SCC(=O)N/N=C/c2ccc([N+](=O)[O-])s2)nnc1-c1ccccc1 | 3% | ? | -2% | -1% | 21µM*
CCN(c1ccccc1)S(=O)(=O)c1ccc(NC(=O)c2nc(S(C)(=O)=O)ncc2Cl)cc1 | 9% | ? | 0% | -3% | 21µM*
CCc1nc(N2CCN(C(=O)c3ccco3)CC2)c(C#N)c2c1COC(C)(C)C2 | 13% | -10% | 0% | 0% | 15µM*
O=C1CN(c2nc(-c3cccnc3)nc3sc4c(c23)CCCC4)CCN1 | 1% | -1% | 0% | 3% | 12µM*
CCOC(=O)c1cccc(NC(=O)C2CCN(c3nnc(C)c4c(C)n(-c5ccccc5)nc34)CC2)c1 | nt | -5% | nt | 0% | 12%
COc1ccc(-c2nc3ccccn3c2NCc2ccc3c(c2)OCO3)cc1 | ? | 10% | -16% | 0% | 30%
CCO/C(=C/c1sc2ccc(OC)cc2[n+]1CCCS(=O)(=O)[O-])CC | -4% | -11% | -3% | -1% | 2%
CN1CCc2c(sc(NC(=O)c3ccc([N+](=O)[O-])o3)c2C(N)=O)C1 | -24% | 21µM* | ? | -2% | ?
O=C(c1cccc(C(F)(F)F)c1)N1CCOC12CCN(c1ncc(C(F)(F)F)cc1Cl)CC2 | 10% | -14% | 0% | 0% | 26µM*
COc1ccccc1N1CCN(C2CCCC(C)C2)CC1 (centres undefined) | 1% | -7% | 1% | -1% | 1%
O=C(Nc1nc2ccccc2n1CCN1CCOCC1)c1ccccc1 | 1% | -1% | 4% | -1% | 0%
Cc1ccc(/C=N/Nc2ncc(Cl)cc2Cl)s1 | -5% | 5.8µM* | 2% | 3% | ?
